Assay [1] in a line: qHTS assay to identify small molecule antagonists of the glucocorticoid receptor (GR) signaling pathway - cell viability counter screen (AID 720693). Note: nearly all actives have a fitted effect of over 55% in size.
Assay [2] is described as follows: qHTS assay for identifying genotoxic compounds that show differential cytotoxicity against isogenic chicken DT40 cell lines with known DNA damage response pathways - wild type cell line (AID 743012). Note: nearly all actives have a fitted effect of over 60% in size. Note: potency is the fitted concentration of half-maximal effect. A digest of the protocol: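 Wild type DT40, 300 cells/well, ~0.5 h settle at 37 C/5% CO2; compounds in DMSO added by pintool; 40 h at 37 C/5% CO2; CellTiter-Glo, 30 min RT; luminescence.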

Assay [3] in a line: qHTS assay for identifying genotoxic compounds that show differential cytotoxicity against isogenic chicken DT40 cell lines with known DNA damage response pathways - Rev3 mutant cell line (AID 743014). Note: nearly all actives have a fitted effect of over 55% in size. Note: potency is the fitted concentration of half-maximal effect.
Assay [4] can be described thus: qHTS assay for identifying genotoxic compounds that show differential cytotoxicity against isogenic chicken DT40 cell lines with known DNA damage response pathways - Rad54/Ku70 mutant cell line (AID 743015). Note: nearly all actives have a fitted effect of over 60% in size. Note: potency is the fitted concentration of half-maximal effect.
The nature of assay [5]: qHTS assay to identify small molecule antagonists of the androgen receptor (AR) signaling pathway - cell viability counter screen (AID 743033; note: nearly all actives have a fitted effect of over 45% in size).
Assay [6] is described as follows: qHTS assay to identify small molecule antagonists of the androgen receptor (AR) signaling pathway using the MDA cell line - cell viability counter screen (AID 743041; note: nearly all actives have a fitted effect of over 45% in size). The method in brief: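 MDA-kb2 AR-luc cells (MMTV-luciferase, AR/GR responsive) treated with compounds plus R1881 agonist for 16 h at 37C. CellTiter-Fluor added at 15.5 h; fluorescence read after 30 min in the same wells.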

Assay [7] can be described thus: qHTS assay to identify small molecule antagonists of the thyroid receptor (TR) signaling pathway - cell viability counter screen (AID 743064). Note: nearly all actives have a fitted effect of over 50% in size. A digest of the protocol: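 Rat GH3 pituitary tumor cells stably expressing two TR response elements driving luciferase were plated, rested 4 h, then dosed with library compounds and T3 (1 nM final). After 23.5 h at 37 °C, CellTiter-Fluor was added for 30 min and fluorescence recorded.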

Assay [8] can be described thus: qHTS assay to identify small molecule antagonists of the thyroid receptor (TR) signaling pathway (AID 743065). Note: nearly all actives have a fitted effect of over 55% in size. Note: potency is the fitted concentration of half-maximal effect. The method in brief: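 GH3.TRE-Luc rat pituitary cells (two TREs driving luciferase) were dosed with compound, then stimulated with 1 nM T3 (final) for 23.5 h at 37 C. ONE-Glo luminescence was the read-out, with CellTiter-Fluor fluorescence as the cytotoxicity counter-screen.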

The test system of assay [9] is thyroid hormone receptor (rat, GH3 cells). Put plainly: qHTS assay to identify small molecule agonists of the thyroid receptor (TR) signaling pathway (AID 743066; calls by dose curve).
Assay [10] is described as follows: qHTS assay to identify small molecule antagonists of the estrogen receptor alpha (ER-alpha) signaling pathway - cell viability counter screen (AID 743074; calls by dose curve;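 note: HEK293 cells carrying ER-alpha-UAS-bla reporter stimulated with 17beta-estradiol; nearly all actives have a fitted effect of over 45% in size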).
Assay [11] is described as follows: qHTS assay to identify small molecule antagonists of the estrogen receptor alpha (ER-alpha) signaling pathway using the BG1 cell line - cell viability counter screen (AID 743081).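 Note: compound given together with 17beta-estradiol as the ER stimulus; series mostly up to about 70 µM; nearly all actives have a fitted effect of over 45% in size.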
A further assay addresses Aromatase (Homo sapiens) (UniProt P11511). Kind of assay: qHTS assay to identify aromatase inhibitors (AID 743083). Note: nearly all actives have a fitted effect of over 55% in size. Note: potency is the fitted concentration of half-maximal effect.
For assay [12], the target named is Androgen receptor (Homo sapiens) (UniProt P10275). Put plainly: qHTS assay to identify small molecule antagonists of the androgen receptor (AR) signaling pathway (AID 743035; active = well fitted inhibition curve with a large enough effect in the signal ratio in the repeat runs, not every such curve was filed as active; the % refers to the signal ratio). A digest of the protocol: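 Fluorescence from a beta-lactamase FRET substrate (LiveBLAzer B/G, 2 h, room temperature) measured inhibition of R1881-stimulated signaling in GeneBLAzer AR-UAS-bla HEK293 cells exposed to compound for 16 h at 37C.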
Sequence of Androgen receptor (Homo sapiens) (P10275 whole entry, looked up): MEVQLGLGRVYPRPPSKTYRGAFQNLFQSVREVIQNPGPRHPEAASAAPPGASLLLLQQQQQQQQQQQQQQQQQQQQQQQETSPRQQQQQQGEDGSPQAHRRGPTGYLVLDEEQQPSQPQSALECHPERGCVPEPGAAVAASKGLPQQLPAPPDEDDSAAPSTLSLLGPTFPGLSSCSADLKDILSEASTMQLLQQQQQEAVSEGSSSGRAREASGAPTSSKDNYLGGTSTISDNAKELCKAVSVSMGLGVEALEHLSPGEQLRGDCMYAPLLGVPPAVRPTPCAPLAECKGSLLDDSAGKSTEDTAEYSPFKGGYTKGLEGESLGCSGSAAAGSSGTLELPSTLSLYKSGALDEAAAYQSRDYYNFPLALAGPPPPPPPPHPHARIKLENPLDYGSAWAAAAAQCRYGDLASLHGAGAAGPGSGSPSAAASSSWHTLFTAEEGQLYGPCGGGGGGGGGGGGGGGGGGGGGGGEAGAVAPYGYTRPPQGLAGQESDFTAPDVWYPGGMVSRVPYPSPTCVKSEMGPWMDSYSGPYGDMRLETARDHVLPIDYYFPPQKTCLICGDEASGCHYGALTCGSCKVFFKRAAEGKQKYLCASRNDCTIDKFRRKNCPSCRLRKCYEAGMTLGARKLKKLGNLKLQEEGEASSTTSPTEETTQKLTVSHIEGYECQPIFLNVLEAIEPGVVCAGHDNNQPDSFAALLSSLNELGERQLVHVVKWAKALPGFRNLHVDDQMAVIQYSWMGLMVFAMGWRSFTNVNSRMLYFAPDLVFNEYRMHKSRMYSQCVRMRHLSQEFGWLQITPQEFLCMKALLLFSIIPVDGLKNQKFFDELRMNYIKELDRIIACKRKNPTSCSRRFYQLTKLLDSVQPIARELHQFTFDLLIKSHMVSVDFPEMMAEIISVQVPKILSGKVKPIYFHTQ

Assay [13] shares this target. Put plainly: qHTS assay to identify small molecule agonists of the androgen receptor (AR) signaling pathway (AID 743036; active = well fitted activation curve with a large enough effect in the signal ratio in the repeat runs, with a control signal flat, not every such curve was filed as active; the % refers to the signal ratio). A digest of the protocol:
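Quantitative HTS of the Tox21 10K library in HEK293 cells bearing a stably integrated UAS-controlled beta-lactamase reporter. Compound exposure lasted 16 h at 37C. Reporter activity was detected by FRET substrate fluorescence after 2 h at room temperature.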

Assay [14] has the same target. Kind of assay: qHTS assay to identify small molecule agonists of the androgen receptor (AR) signaling pathway using the MDA cell line (AID 743040; note: nearly all actives have a fitted effect of over 20% in size). A digest of the protocol:
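MDA-kb2 breast carcinoma cells carrying MMTV-luciferase (responsive to AR and GR), plated 5 h then treated 16 h with compounds at 37C, 0% CO2. Read-out was ONE-Glo luminescence after 30 min at room temperature.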

Assay [15] shares this target. Kind of assay: qHTS assay to identify small molecule antagonists of the androgen receptor (AR) signaling pathway using the MDA cell line (AID 743042; note: nearly all actives have a fitted effect of over 55% in size). A digest of the protocol: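 MDA-kb2 breast carcinoma cells carrying MMTV-luciferase (AR/GR responsive) were co-treated with compounds and the agonist R1881 for 16 h at 37C. Inhibition read as ONE-Glo luminescence; CellTiter-Fluor fluorescence measured in parallel for cytotoxicity.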

Assay [16] concerns the target Estrogen receptor (Homo sapiens) (UniProt P03372). Kind of assay: qHTS assay to identify small molecule agonists of the estrogen receptor alpha (ER-alpha) signaling pathway (AID 743075; calls by dose curve; note: potency is the fitted concentration of half-maximal effect).
The target is the same in assay [17]. Kind of assay: qHTS assay to identify small molecule agonists of the estrogen receptor alpha (ER-alpha) signaling pathway using the BG1 cell line (AID 743079). Note: nearly all actives have a fitted effect of over 20% in size. Note: potency is the fitted concentration of half-maximal effect.
Assay [18] shares this target. Kind of assay: qHTS assay to identify small molecule antagonists of the estrogen receptor alpha (ER-alpha) signaling pathway (AID 743069; active = well fitted curve in the direction sought with a large enough effect in the signal ratio in the repeat runs, not every such curve was filed as active; the % refers to the signal ratio). A digest of the protocol: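 HEK293 ER-alpha-UAS-bla GripTite cells, held overnight in 2% charcoal-stripped FBS, 5,000 cells/well, preincubated 4 h, then compound plus 17beta-estradiol for 18 h at 37C. Beta-lactamase read by LiveBLAzer B/G FRET substrate, 2 h at room temperature.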

Assay [19] is described as follows: qHTS assay to identify small molecule antagonists of the estrogen receptor alpha (ER-alpha) signaling pathway using the BG1 cell line (AID 743080; calls by dose curve;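 note: BG1 cells stimulated with 17beta-estradiol alongside compound; nearly all actives have a fitted effect of over 25% in size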; note: potency is the fitted concentration of half-maximal effect). The method in brief:
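Seeding, 24 h rest, compound transfer from DMSO, 17beta-estradiol addition, 21.5 h incubation, CellTiter-Fluor (30 min, 37 C), then ONE-Glo (30 min, room temperature): this sequence was run on BG1-Luc-4E2 reporter cells.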

Consider eight compounds from PubChem BioAssay (Tox21).

Where “and” joins values, the source holds several entries; their conditions need not be identical. Equal entries are not always repeated. Results filed as inconclusive are left out. More than one record can exist for a structure, and the calls need not agree. Calls of active or inactive are those of the source. Unless noted, calls come from the whole dose curve; as a rule, active = well fitted curve in the direction sought with a large enough effect in the repeat runs; inconclusive = weak or mixed curves; inactive = no such curve, though single readings can be large; an effect the other way counts as inactive or inconclusive.

Sequence of Aromatase (Homo sapiens) (P11511 whole entry, looked up): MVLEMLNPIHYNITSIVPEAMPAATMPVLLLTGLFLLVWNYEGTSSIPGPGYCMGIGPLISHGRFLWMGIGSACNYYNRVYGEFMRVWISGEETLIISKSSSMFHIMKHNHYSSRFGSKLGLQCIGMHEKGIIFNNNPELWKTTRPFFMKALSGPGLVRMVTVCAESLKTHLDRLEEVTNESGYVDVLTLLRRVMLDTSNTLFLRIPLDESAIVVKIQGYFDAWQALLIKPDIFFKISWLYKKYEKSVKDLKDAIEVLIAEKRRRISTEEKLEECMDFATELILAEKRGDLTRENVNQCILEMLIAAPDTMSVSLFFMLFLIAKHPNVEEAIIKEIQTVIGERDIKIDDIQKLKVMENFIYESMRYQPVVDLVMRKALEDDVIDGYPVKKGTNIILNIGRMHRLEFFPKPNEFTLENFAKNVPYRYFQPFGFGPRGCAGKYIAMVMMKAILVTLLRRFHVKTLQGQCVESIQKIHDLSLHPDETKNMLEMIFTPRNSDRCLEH
Sequence of Estrogen receptor (Homo sapiens) (P03372 whole entry, looked up): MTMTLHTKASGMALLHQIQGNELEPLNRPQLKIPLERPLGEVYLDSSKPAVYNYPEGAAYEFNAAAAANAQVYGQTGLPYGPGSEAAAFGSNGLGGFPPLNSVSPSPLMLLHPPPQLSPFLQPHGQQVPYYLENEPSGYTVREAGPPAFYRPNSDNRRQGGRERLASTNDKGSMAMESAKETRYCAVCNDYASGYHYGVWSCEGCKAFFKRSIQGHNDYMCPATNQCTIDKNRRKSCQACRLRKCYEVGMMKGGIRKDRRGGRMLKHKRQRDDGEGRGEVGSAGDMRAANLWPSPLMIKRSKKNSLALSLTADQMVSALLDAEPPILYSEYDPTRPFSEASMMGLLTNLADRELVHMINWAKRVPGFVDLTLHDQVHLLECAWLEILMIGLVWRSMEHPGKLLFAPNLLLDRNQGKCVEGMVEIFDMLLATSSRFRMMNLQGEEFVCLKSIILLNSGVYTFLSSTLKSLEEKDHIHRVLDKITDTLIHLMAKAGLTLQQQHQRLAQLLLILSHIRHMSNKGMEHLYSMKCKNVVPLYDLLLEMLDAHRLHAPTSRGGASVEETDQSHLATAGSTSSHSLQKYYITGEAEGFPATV

For the compound `NC(=O)NO`, the Potency result in assay [1], in assay [2], in [4], in assay [6], in assay [7] and in assay [8] was “inactive” throughout. In addition, the Potency entry (in [11]; with Aromatase (Homo sapiens)) was “inactive” throughout. Moreover, in assay [3], the Potency result was “inactive and 61.1 µM (active)”. In addition, the outcome in [5], in assay [9] and in assay [10] was inactive.

As for `C[C@]12CC[C@@H]3c4ccc(O)cc4C[C@@H](CCCCCCCCCS(=O)CCCC(F)(F)C(F)(F)F)[C@H]3[C@@H]1CC[C@@H]2O` (stereo partly specified), the Potency entry in assay [1], in assay [12], in assay [14], in assay [6], in [15] and in assay [11] was “inactive” throughout. In addition, the Potency in assay [2] is 8.41 µM (active); in [4] it was 6.68 µM (active); in [8], 4.2 nM (active) and 0.7 nM (active); with Aromatase (Homo sapiens) it was 59.6 nM (active) and 15.3 nM (active). The call in [5], in [13], in assay [9] and in assay [10] was inactive.

In the case of `COc1ccc(C(=O)c2ccccc2)c(O)c1`, the Potency entry in assay [1], in assay [2], in assay [3], in [12], in assay [14] and in [6] was “inactive” each time. Moreover, the Potency result (in assay [15]; in assay [7]; in [8]; in assay [11]; with Aromatase (Homo sapiens)) was “inactive” in each case. Further, the compound was classed as inactive in assay [5], in assay [9] and in [10]. For the same compound, the Potency in assay [16] is 27.1 µM [fluorescent] (active) and 55 µM [activator] (active); in [17], 23.7 µM (active) and 60.1 µM (active) and 34.4 µM (active).

Turning to `CN(C)Cc1cc(CN(C)C)c(O)c(CN(C)C)c1`, the Potency entry in assay [1], in assay [2], in [4], in [12], in assay [14] and in [6] was “inactive” in each case. Besides, the Potency result in assay [15], in assay [7], in assay [8], in assay [18], in assay [16] and in assay [17] was “inactive” throughout. Besides, the Potency entry (in [19]; in [11]; with Aromatase (Homo sapiens)) was “inactive” each time. The call in assay [5], in [13], in assay [9] and in assay [10] was inactive.

For `Cc1c(N(C)CS(=O)(=O)O)c(=O)n(-c2ccccc2)n1C`, the Potency result in assay [1], in [2], in assay [3], in [4], in [6] and in [7] was “inactive” throughout. Further, the Potency entry (in assay [8]; in [11]; with Aromatase (Homo sapiens)) was “inactive” each time. For the same compound, the compound was classed as inactive in assay [5], in [9] and in assay [10].

Regarding `CC(=O)CCC(C)C`, the Potency result in assay [1], in [2], in [3], in assay [4], in assay [6] and in assay [8] was “inactive” in each case. Moreover, the Potency result (in assay [18]; in [16]; in [17]; in assay [19]; in [11]; in the assay with Aromatase (Homo sapiens)) was “inactive” each time. Also, the call in assay [5], in assay [9] and in assay [10] was inactive.

As for `CCCCCCCC(=O)OCC(O)CO` (stereo unspecified), the Potency result in [1], in assay [2], in assay [3], in assay [4], in assay [6] and in assay [7] was “inactive” each time. Also, the Potency entry (in assay [8]; in assay [11]; with Aromatase (Homo sapiens)) was “inactive” each time. The compound was called inactive in assay [5], in assay [9] and in assay [10].

Turning to `CC1=C(/C=C/C(C)=C/C=C/C(C)=C/C(=O)O)C(C)(C)CCC1`, the Potency entry (in assay [1]; in [6]; in assay [7]; in assay [11]; with Aromatase (Homo sapiens)) was “inactive” each time. The Potency was 33.5 µM (active) and 54.4 µM (active) in [2]; 77 µM (active) and 61.1 µM (active) in assay [3]; 29.8 µM (active) and 61.2 µM (active) and 54.4 µM (active) in [4]; 335 nM (active) and 77 nM (active) in assay [19]. Besides, the compound was classed as inactive in assay [5] and in [10].
